# Bioassay records (PubChem)
# HT1080 IDH1KD tx: kills HT-1080 cells with IDH1 knockdown. HT-1080 IDH1 knockdown viability, ATP luminescence, 48 h. Potency, µM (doses to about 46.1 µM), for inactives: at the top dose activity, negative = toxicity, usual class: cytotoxic. 360,000 tested, 2% active;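 also: potency is read from the fitted curve at half-maximal effect; 0% = DMSO wells and -100% = cell-free medium wells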
#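 Knockdown cells (IDH1KD HT-1080) received compounds 2 h after plating at 750 cells/well and were kept 48 h at 37 °C in 5% FBS RPMI. A CellTiter-Glo luminescence read gave % activity for curve fitting.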
# HT1080NT lethal: kills 2HG-producing HT-1080-NT fibrosarcoma cells | HT-1080-NT fibrosarcoma viability, CellTiter-Glo ATP luminescence, 48 h | Potency, µM (titrated, usually from 46.1 µM), for the others: top-dose activity, negative = less viability, actives largely listed as cytotoxic | 360,000 tested, 1.6% active | AID 686970;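 also: NT is the 2HG producing partner of a matched IDH1 knockdown line; potency is read from the fitted curve at half-maximal effect; 0% = DMSO-treated cells and -100% = media-only wells without cells; nearly all actives have a fitted effect of over 55% in size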
#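 Read-out is CellTiter-Glo luminescence after 10 minutes at room temperature, following 48 hours' compound treatment of HT-1080-NT cells (750 cells/well, RPMI, 5% FBS, 37 degrees C).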
# DT40 TDP1 CPT: DT40-hTDP1 cell growth loss with CPT. chicken DT40 Tdp1-/-;hTDP1 cells + 20 nM CPT, ATP luminescence, 48 h. AID 686979. 420,000 tested, 12% active. Potency, µM (titrated, usually from 46.2 µM), for the others: at the top dose activity change, negative = growth inhibition, most hits filed as inhibitors; also: potency is read from the fitted curve at half-maximal effect; nearly all actives have a fitted effect of over 55% in size
#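 Chicken DT40 Tdp1-/- cells complemented with human TDP1, 400 cells/well, exposed to compounds plus 20 nM camptothecin for at least 48 h at 37 C; viability read as ATP content by CellTiter-Glo luminescence.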
# IL-1B inflam inh: blocks inflammasome-driven IL-1 beta release. THP-1 LPS/ATP IL-1B secretion, AlphaLISA, 16 h; hits give low values. activity change, % at 57.5 µM. 360,000 tested, 4.7% active; in the data active = activity change below about -50%; inconclusive = mostly about -30% to -49%
#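 THP-1 cells pretreated 1 hr with compounds (up to 57.5 uM final), then stimulated with LPS (250 ng/mL final) plus ATP (1.25 mM final); secreted IL-1B measured by AlphaLISA after 16 hr, decreased signal indicating inhibition.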
# DT40 TDP1 no CPT: qHTS for Inhibitors of human tyrosyl-DNA phosphodiesterase 1 (TDP1): qHTS in cells in absence of CPT; DT40 Tdp1-/- hTDP1 cells, no CPT, ATP luminescence, 48 h; Potency, µM (titrated, usually from 46.2 µM), for the others: at the highest dose activity change, negative = growth inhibition, most hits filed as inhibitors; 420,000 tested, 15% active; AID 686978, 2013; also: potency is read from the fitted curve at half-maximal effect; nearly all actives have a fitted effect of over 55% in size
#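 Luminescent ATP content (CellTiter-Glo) served as the growth readout. Knockout chicken DT40 cells expressing human TDP1 were exposed to compounds without camptothecin for a minimum 48 hr at 37 °C.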
# uPA surface inh: blocks generation of uPA at the cell surface; cell surface uPA generation assay, qHTS; Potency, µM (highest dose often 38.3 µM), for the others: top-dose activity change, negative = inhibition, hits mostly inhibitors; 330,000 tested, 0.31% active; active = well fitted inhibition curve with a large enough effect; inconclusive = small, poorly fitted or top-dose-only effect; inactive = no such curve, though single readings can be large or run the other way; tested in mouse RAW 264.7 cells; also: potency is read from the fitted curve at half-maximal effect; nearly all actives have a fitted effect of over 55% in size
# The depositor's hits bear a star; u = inconclusive; x = not tested or not shown. An excerpt weighted towards active compounds, which were near 19% of everything screened. Unless noted, calls follow the shape of the dose curve; as a rule, active = well fitted curve in the direction sought with a large enough effect; inconclusive = small, poorly fitted or top-dose-only effect, or another doubt; inactive = no such curve, though single readings can be large; an effect the other way counts as inactive or inconclusive. Unless noted, % is scaled to controls: 0 for no effect and ±100 for the full control effect.
SMILES,HT1080 IDH1KD tx,HT1080NT lethal,DT40 TDP1 CPT,IL-1B inflam inh,DT40 TDP1 no CPT,uPA surface inh
COc1cc(/C=C2/C(=O)NN(c3cccc(C)c3)C2=O)ccc1OC(=O)c1ccco1,u,u,u,-69*,u,0%
CCCCNC(=O)c1ccc2c(c1)NC(=O)C(CS(=O)(=O)Cc1cccc(C)c1)N2 (configuration not stated),x,x,-15%,x,u,x
O=C(c1ccco1)N1CCC(c2nc3c(nnn3Cc3ccccc3Cl)c(=O)[nH]2)CC1,-23%,-14%,u,10,u,-3%
Cc1ccc(N=C2NC(=O)/C(=C/c3cccn3C)S2)cc1C,-20%,-1%,21µM*,20,9.2µM*,-4%
Cc1ccc2c(=O)cc(CSc3nnc(-c4ccccc4)n3C)[nH]c2c1C,x,x,-17%,x,-22%,x
Cc1nc2ccccc2nc(C)c1=NOCC(=O)N(c1ccccc1)C(C)C,-1%,0%,u,43,18µM*,1%
O=C(Cc1ccccc1)Nc1nc2ccccc2[nH]1,-24%,-2%,13µM*,-5,7.3µM*,8%
O=C(Cc1ccc(NC(=O)N2CCCCc3ccccc32)cc1)Nc1ccccc1Br,x,x,u,x,21µM*,x
O=C(NCc1cccnc1)c1cc(C2CCCN(C(=O)c3cccs3)C2)on1 (configuration not stated),12%,22%,u,-3,u,x
CCc1nc2cc(C(=O)NC3CCOC(C)(C)C3)cc(NC(=O)c3ccccc3OC)c2n1C (configuration not stated),x,x,7%,x,-22%,x
CC1=CC(C)(C)N(C(=O)CNC2CCCC2)c2cc(C)ccc21,-1%,-17%,u,0,26µM*,-18%
CC(C)(C)c1ccc(C(=O)NNc2cc(N3CCCCC3)nc(N3CCCCC3)n2)cc1,-20%,-2%,26µM*,-17,u,5%
CN1C2CCC1CC(NC(=O)c1ccc(Cl)cc1)C2 (configuration not stated),1%,-2%,-2%,0,-4%,4%
CCCC(=O)OCC1CN(Cc2ccco2)S(=O)(=O)c2c(F)cccc2O1 (configuration not stated),6%,7%,u,3,-19%,-17%
CC(C)CC(N)c1csc(NC(=O)Nc2ccccc2Cc2ccccc2)n1 (configuration not stated),u,u,12µM*,u,12µM*,x
COc1ccccc1Nc1cc(C)nc2c(C)cccc12,-10%,-18%,-30%,-27,-26%,x
Cc1ccc([C@H]2C[C@H](n3cc(COC(=O)c4ccccc4)nn3)[C@@H](O)CN2Cc2cccs2)cc1,-8%,-16%,-28%,-12,u,x
Cc1ccc2c(c1)sc1nc(-c3cc4ccccc4oc3=O)cn12,x,x,-16%,x,1%,x
CCN(CC)CCN(C)C1CCC(c2ccccc2)CC1 (configuration not stated),-12%,-11%,16µM*,12,21µM*,-3%
Cc1cc(N2CCCCCC2)nc(-c2ccccc2O)n1,-11%,-5%,u,-8,u,0%
CCOc1ccc(CNC(=O)c2cc3c(=O)n(Cc4cccs4)ccc3nc2C)cc1,x,x,9.2µM*,x,u,x
CCCNC(=O)Cn1nc(-c2ccc(C)c(C)c2)c2cnc3ccc(OC)cc3c21,x,x,10µM*,x,8.2µM*,x
CCOC(=O)C1CCCN(C(=O)Cn2ncc3c(C)n(Cc4ccc(Cl)cc4)c(C)c3c2=O)C1 (configuration not stated),x,x,8.2µM*,x,8.2µM*,x
COc1ccc(C(=O)CCc2ccccc2)c(O)c1,5%,u,22%,-24,-11%,-1%
COc1ccccc1Nc1ccc(NS(=O)(=O)c2ccc(C(C)=O)cc2)cc1,-2%,0%,-19%,-16,16µM*,3%
SMILES,HT1080 IDH1KD tx,HT1080NT lethal,DT40 TDP1 CPT,IL-1B inflam inh,DT40 TDP1 no CPT,uPA surface inh
N#Cc1cnc2nc1NCCCCCCC2,5%,11%,-10%,32,u,x
COc1ccc(-n2c(=O)c(-c3cccs3)nc3cnc(Nc4cccc(OC)c4)nc32)cc1,x,x,-15%,x,23µM*,x
COc1cccc(-c2nc(C(=O)NCC3CCCO3)cc3c2[nH]c2ccccc23)c1 (configuration not stated),u,u,2.6µM*,u,2.3µM*,u
CCOCCc1nnc(NC(=O)CCS(=O)(=O)c2ccccc2)s1,u,-27%,21µM*,-29,9.2µM*,-12%
COc1cccc(CC(=O)OC(C)C(=O)Nc2ccc(N3CCOCC3)cc2)c1 (configuration not stated),2%,-1%,0%,-9,u,1%
Cc1ccc(-c2nnc(SCC(=O)NCC3CCCO3)nc2-c2ccc(C)cc2)cc1 (configuration not stated),2%,-11%,u,9,23µM*,-4%
COc1ccc(-c2noc(CCC(=O)NCc3ccc(C)cc3)n2)cc1,x,x,-28%,x,-14%,x
CN(C)c1ccc(CN(Cc2ccco2)C(=O)COc2ccc(F)cc2)cc1,x,x,u,x,10µM*,x
Cc1ccc(C(=O)Nc2ccncc2)cc1[N+](=O)[O-],-2%,-5%,u,-55*,0.73µM*,-1%
Cc1cccc(NC(=O)COc2cccc3c2CCN(C)C3=O)c1C,-10%,4%,u,7,u,-15%
Cc1cccc(OCc2occc2C(=O)Nc2cccc(-n3cnnn3)c2)c1,-14%,-28%,-23%,58,0%,0%
N/C(=N\N=C\c1ccc(Cl)cc1)N/N=C/c1ccc(Cl)cc1,x,x,u,x,-21%,x
O=C(/C=C/[C@H]1O[C@@H](n2ccc(=O)[nH]c2=O)[C@H](O)[C@@H]1O)NCCN1CCCC1,25%,17%,0%,42,-6%,x
CC(NC(=O)COC(=O)c1ccc(N(C)C)cc1)c1ccccc1 (configuration not stated),18µM*,-21%,u,7,u,0%
CCCn1nc(C(=O)Nc2nc3ccccc3[nH]2)c2ccccc2c1=O,-2%,-4%,u,u,16µM*,-10%
Cc1cc(NC(=O)Cc2ccsc2)ccc1Br,11%,5%,-13%,-23,-11%,4%
